Compounds without any hit were thinned out: in the full panel of roughly 79,000, 15% have a hit. Activity calls are given as the source filed them. Cut-off read from the data, not from the text of the source: active = growth inhibition above about 70%; inactive = the rest.
Experiments:
[1] = NCI Yeast Anticancer Drug Screen. Data for the wt1 strain (AID 149);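 note: 0% = growth of vehicle-treated wt1 cultures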; conditions: S. cerevisiae wt1 strain (SPY 50644) growth inhibition, stronger effect = higher value
In short: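 Using yeast strain wt1, compound-induced growth inhibition was determined against vehicle-treated cultures.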

[2] = NCI Yeast Anticancer Drug Screen. Data for the rad50EPP+ strain (AID 151);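 note: 0% = growth of vehicle-treated control cultures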; conditions: S. cerevisiae rad50 mutant strain, stronger effect = higher value
In short: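 One strain with a rad50 alteration (rad50EPP+) was compound-treated, its growth then compared to that of vehicle controls.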

[3] = NCI Yeast Anticancer Drug Screen. Data for the mgt1 strain (AID 153); conditions: S. cerevisiae mgt1 mutant growth inhibition, stronger effect = higher value
In short: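 After exposure of the mgt1 yeast mutant to compound, growth was measured and reported as inhibition compared with vehicle controls.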

[4] = NCI Yeast Anticancer Drug Screen. Data for the rad50 strain (AID 155);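 note: 0% = growth of vehicle-only cultures of the same strain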; conditions: S. cerevisiae rad50 strain growth inhibition, stronger effect = higher value
In short: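 Relative growth inhibition (compound vs vehicle) was measured in yeast with a defined repair-gene alteration.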

[5] = NCI Yeast Anticancer Drug Screen. Data for the mec2-1 strain (AID 157); conditions: S. cerevisiae mec2-1 strain, stronger effect = higher value
In short: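 Test agents were screened against the mec2-1 yeast strain, with defined DNA repair or cell cycle alteration. Growth was scored as inhibition against vehicle-only controls.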

[6] = NCI Yeast Anticancer Drug Screen. Data for the rad14 strain (AID 159);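 note: 0% = growth of vehicle-treated control cultures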; conditions: S. cerevisiae rad14 strain growth inhibition, stronger effect = higher value
In short: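 Screen for anticancer potential: a yeast strain altered in DNA damage repair is grown with compound, and reduced growth is quantified against vehicle controls.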

[7] = NCI Yeast Anticancer Drug Screen. Data for the sgs1 mgt1 strain (AID 161);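 note: 0% = growth of cultures given vehicle only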; conditions: S. cerevisiae sgs1 mgt1 strain, stronger effect = higher value
In short: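 Read-out: growth inhibition vs vehicle controls. Cells: mutant yeast strain deficient in DNA damage repair.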

[8] = NCI Yeast Anticancer Drug Screen. Data for the CLN2oe strain (AID 163);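 note: 0% = growth of vehicle-only control cultures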; conditions: S. cerevisiae CLN2oe strain, stronger effect = higher value
In short: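 Here, growth inhibition in a cell-cycle-altered yeast strain after compound exposure was quantified against vehicle control growth.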

[9] = NCI Yeast Anticancer Drug Screen. Data for the cln2 rad14 strain (AID 165);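 note: 0% = growth equal to vehicle treated cultures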; conditions: S. cerevisiae cln2 rad14 strain, stronger effect = higher value
In short: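 Growth of compound-exposed yeast (cln2 rad14 genotype) measured and expressed as inhibition relative to vehicle.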

[10] = NCI Yeast Anticancer Drug Screen. Data for the bub3 strain (AID 167); conditions: S. cerevisiae bub3 mutant strain, stronger effect = higher value
In short: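 Screening used yeast with an engineered genetic alteration affecting cell cycle control. Compound-exposed cultures were compared with vehicle cultures, and reduced growth was taken as inhibition.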

[11] = NCI Yeast Anticancer Drug Screen. Data for the wt2 strain (AID 169);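 note: 0% = growth of vehicle-treated yeast cultures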; conditions: S. cerevisiae wt2 strain growth inhibition, stronger effect = higher value
In short: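 Genetically defined yeast strains from a DNA-repair/cell-cycle panel were used. Compound-exposed yeast growth was measured, and the inhibition was calculated relative to vehicle treatment.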

[12] = NCI Yeast Anticancer Drug Screen. Data for the mlh1 strain (AID 171);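 note: 0% = growth of vehicle-treated control cultures of the same strain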; conditions: S. cerevisiae mlh1 strain growth inhibition, stronger effect = higher value
In short: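 Here the genetically defined yeast mutant is grown with each compound, and the extent to which its growth falls below that of vehicle-exposed cells is reported.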

[13] = NCI Yeast Anticancer Drug Screen. Data for the sgs1 strain (AID 173);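 note: 0% = growth of vehicle-only control cultures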; conditions: S. cerevisiae sgs1 mutant, stronger effect = higher value
In short: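 Relative growth inhibition, referenced to vehicle, was determined in a yeast strain with a defined alteration affecting DNA damage repair or cell cycle control after compound exposure.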

[14] = NCI Yeast Anticancer Drug Screen. Data for the mlh1 rad18 strain (AID 175); conditions: S. cerevisiae mlh1 rad18 strain growth inhibition, stronger effect = higher value
In short: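 In this whole-cell yeast screen, a strain with altered DNA damage repair is challenged with compound, and its growth is measured against matched vehicle-treated controls.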

[15] = NCI Yeast Anticancer Drug Screen. Data for the rad18 strain (AID 177); conditions: S. cerevisiae rad18 mutant growth inhibition, stronger effect = higher value
In short: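 Screen uses a yeast strain with a defined lesion in DNA damage repair; compound effect is read as loss of growth compared to untreated vehicle cultures.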

[16] = NCI Yeast Anticancer Drug Screen. Data for the rad52 strain (AID 147);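 note: 0% = growth of vehicle-treated control cultures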; conditions: S. cerevisiae rad52 mutant growth inhibition, stronger effect = higher value
In short: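 Measured: yeast growth inhibition. System: strain with a defined DNA damage repair alteration. Reference: vehicle-treated control cultures.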

[17] = at 5.0 µM (retest, dose inferred, filed as 0.5)
[18] = at 50.0 µM (retest, dose inferred, filed as 5.0)

Measured: growth inhibition

CC(=O)O[C@H]1C(=O)[C@@]2(C)[C@H]([C@H](OC(=O)c3ccccc3)[C@]3(O)C[C@H](OC(=O)[C@H](O)[C@@H](NC(=O)c4ccccc4)c4ccccc4)C(C)=C1C3(C)C)[C@]1(OC(C)=O)CO[C@@H]1C[C@@H]2O
inactive: [1]; at 1.2 µM -1% | [1]; at 3.7 µM -2% | [1]; at 11.0 µM -2% | [1]; at 33.0 µM -3% | [1]; at 100.0 µM -18% | [2]; at 1.2 µM -4% | [2]; at 3.7 µM -2% | [2]; at 11.0 µM -2% | [2]; at 33.0 µM 3% | [2]; at 100.0 µM 0% | [3]; at 1.2 µM -2% | [3]; at 3.7 µM -2% | [3]; at 11.0 µM -3% | [3]; at 33.0 µM -3% | [3]; at 100.0 µM -7% | [4]; at 1.2 µM -1% | [4]; at 3.7 µM -2% | [4]; at 11.0 µM 0% | [4]; at 33.0 µM -1% | [4]; at 50.0 µM 23.4% | [4]; at 100.0 µM -6% | [5]; at 1.2 µM -5% | [5]; at 3.7 µM -2% | [5]; at 11.0 µM 2% | [5]; at 33.0 µM -4% | [5]; at 50.0 µM 18.3% | [5]; at 100.0 µM -10% | [6]; at 1.2 µM -1% | [6]; at 3.7 µM -2% | [6]; at 11.0 µM 1% | [6]; at 33.0 µM -2% | [6]; at 100.0 µM -5% | [7]; at 50.0 µM -9% | [8]; at 1.2 µM -4% | [8]; at 3.7 µM -4% | [8]; at 11.0 µM -5% | [8]; at 33.0 µM -7% | [8]; at 100.0 µM -13% | [9]; at 50.0 µM 24.1% | [10]; at 1.2 µM -5% | [10]; at 3.7 µM -5% | [10]; at 11.0 µM 2% | [10]; at 33.0 µM -13% | [10]; at 50.0 µM -4.15% | [10]; at 100.0 µM -3% | [11]; at 1.2 µM -2% | [11]; at 3.7 µM -2% | [11]; at 11.0 µM -4% | [11]; at 33.0 µM -4% | [11]; at 100.0 µM -5% | [12]; at 1.2 µM -1% | [12]; at 3.7 µM -4% | [12]; at 11.0 µM -3% | [12]; at 33.0 µM -4% | [12]; at 100.0 µM -6% | [13]; at 1.2 µM -3% | [13]; at 3.7 µM -3% | [13]; at 11.0 µM -1% | [13]; at 33.0 µM -3% | [13]; at 100.0 µM -4% | [14]; at 50.0 µM 15.8% | [15]; at 1.2 µM -5% | [15]; at 3.7 µM -1% | [15]; at 11.0 µM 1% | [15]; at 33.0 µM 2% | [15]; at 100.0 µM 0%

OC(CN1CCCCC1)c1cc(Cl)c(Cl)c(Cl)c1 (centres undefined)
active: [10]; at 50.0 µM 70.8%
inactive: [16]; at 1.2 µM 3% | [16]; at 3.7 µM 11% | [16]; at 11.0 µM 17% | [16]; at 33.0 µM 28% | [16]; at 100.0 µM 40% | [2]; at 1.2 µM 3% | [2]; at 3.7 µM 8% | [2]; at 11.0 µM 10% | [2]; at 33.0 µM 7% | [2]; at 100.0 µM 1% | [4]; at 1.2 µM 5% | [4]; at 3.7 µM 13% | [4]; [17] 2% | [4]; at 11.0 µM 11% | [4]; at 33.0 µM 20% | [4]; [18] 41% | [4]; at 50.0 µM 38.4% | [4]; at 100.0 µM 36% | [5]; at 1.2 µM 5% | [5]; at 3.7 µM 11% | [5]; [17] 2% | [5]; at 11.0 µM 15% | [5]; at 33.0 µM 24% | [5]; [18] 49% | [5]; at 50.0 µM 32.2% | [5]; at 100.0 µM 38% | [6]; at 1.2 µM 9% | [6]; at 3.7 µM 25% | [6]; at 11.0 µM 33% | [6]; at 33.0 µM 28% | [6]; at 100.0 µM 39% | [7]; [17] 12% | [7]; [18] 49% | [7]; at 50.0 µM 57.1% | [8]; at 1.2 µM 7% | [8]; at 3.7 µM 8% | [8]; at 11.0 µM 32% | [8]; at 33.0 µM 47% | [8]; at 100.0 µM 57% | [9]; [17] 8% | [9]; [18] 35% | [9]; at 50.0 µM 51.6% | [10]; at 1.2 µM 3% | [10]; at 3.7 µM 9% | [10]; [17] 4% | [10]; at 11.0 µM 25% | [10]; at 33.0 µM 38% | [10]; [18] 38% | [10]; at 100.0 µM 53% | [11]; at 1.2 µM 3% | [11]; at 3.7 µM 8% | [11]; at 11.0 µM 10% | [11]; at 33.0 µM 12% | [11]; at 100.0 µM 15% | [12]; at 1.2 µM 5% | [12]; at 3.7 µM 7% | [12]; at 11.0 µM 17% | [12]; at 33.0 µM 18% | [12]; at 100.0 µM 21% | [13]; at 1.2 µM 6% | [13]; at 3.7 µM 14% | [13]; at 11.0 µM 20% | [13]; at 33.0 µM 27% | [13]; at 100.0 µM 37% | [14]; [17] 14% | [14]; [18] 43% | [14]; at 50.0 µM 50.4% | [15]; at 1.2 µM 5% | [15]; at 3.7 µM 13% | [15]; at 11.0 µM 8% | [15]; at 33.0 µM 14% | [15]; at 100.0 µM 22%

O=C1C=CC(=Nc2ccccc2)c2ccccc21
active: [2]; at 100.0 µM 70% | [4]; at 33.0 µM 88% | [4]; [18] 70% | [4]; at 100.0 µM 85%
inactive: [1]; at 1.2 µM 8% | [1]; at 3.7 µM 12% | [1]; at 11.0 µM 21% | [1]; at 33.0 µM 38% | [1]; at 100.0 µM 45% | [2]; at 1.2 µM 3% | [2]; at 3.7 µM 8% | [2]; at 11.0 µM 28% | [2]; at 33.0 µM 53% | [4]; at 1.2 µM 3% | [4]; at 3.7 µM 15% | [4]; [17] -8% | [4]; at 11.0 µM 65% | [4]; at 50.0 µM 37.9% | [5]; at 1.2 µM 5% | [5]; at 3.7 µM 10% | [5]; [17] 22% | [5]; at 11.0 µM 19% | [5]; at 33.0 µM 28% | [5]; [18] 43% | [5]; at 50.0 µM 45.3% | [5]; at 100.0 µM 44% | [6]; at 1.2 µM -1% | [6]; at 3.7 µM 1% | [6]; at 11.0 µM 12% | [6]; at 33.0 µM 38%

— PubChem BioAssay (NCI)
